Results as given in PubChem BioAssay AID504727 (Broad Institute, 2011).
Activity calls are given as the source filed them.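 The calls were made as follows: active = fitted half-maximal concentration AC50 at or below ten times the highest valid tested dose, with signal falling as DNA is displaced (actives reach about 34 µM in these data); inconclusive = flat fit at moderate signal loss, or poor fit quality; inactive = the rest, including signal rising instead of falling.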

Assay: DNA intercalators displacing acridine orange, dose response, artefact control for KSHV LANA DNA-binding inhibitor project, biochemical, fluorescence polarization, cherry-picked samples, set 2 (AID 504727)
Conditions: AC50: Acridine orange-DNA displacement; series mostly up to 35 µM

SMILES | AC50
CCCCNc1c2c3c(cccc3n(C)c1=O)C(=O)c1ccccc1-2 | 2.25 µM (active)
Clc1ccc(C2=CC(c3ccco3)n3ncnc3N2)cc1 (stereo not given) | inactive
O=C(Cn1c2ccccc2c2nc3n(c(=O)c21)CCS3)Nc1ccccc1C(F)(F)F | inactive
CC(=O)c1ccc2c(c1)C1C=CCC1C(C(=O)O)N2 (stereo not given) | inactive
Cn1nc(-c2ccccc2)c2nc3ccccc3nc21 | 35.8 µM (active)
CNc1c2cccc(C)c2nc2c(C(=O)NCCN(C)C)cccc12 | 6.16 µM (active)
CC(C)c1ccc(NC(=O)Cn2c(=O)oc3cccnc32)cc1 | inactive
CCn1c(=O)c(C(=O)NCCN2CCCCC2)c(O)c2ccccc21 | inactive
COc1ccc(CNC(=O)C2CCC(CNC(=O)[C@@H]3Cc4ccccc4CN3)CC2)cc1 (stereo not given in full) | inactive
CC(=O)NC(C(=O)c1ccccc1)C(=O)c1ccccc1 | inactive
NS(=O)(=O)c1ccc(N=Nc2c[nH]c(=O)c(O)c2)cc1 | 15.8 µM (active)
O=C(CN1C(=O)/C(=C/c2ccco2)SC1=S)Nc1ccc(O)c(C(=O)O)c1 | inactive
O=C(O)CCCN1C(=O)/C(=C/C=C/c2ccco2)SC1=S | inactive
O=C(Nc1ccccc1F)C(=Cc1sc(N2CCOCC2)nc1-c1ccccc1)C(=O)Nc1ccccc1F | 25.1 µM (active)
Cc1ccc(NC(=O)c2ccc(Cl)c(S(=O)(=O)N3CCc4ccccc43)c2)nc1 | inactive
CCOC(=O)N1CCN(C(=S)NC(=O)c2cccc(OC)c2)CC1 | inactive
O=C1CCCC(O)=C1N=Nc1ccc(C(=O)O)cc1 | inactive
CC(=O)Nc1ccc(S(=O)(=O)Nc2nc3ccccc3nc2Nc2ccc(C(=O)O)c(O)c2)cc1 | inactive
Cc1ccc(C(CC(=O)N2CCCCC2)c2ccccc2)c(O)c1C (stereo not given) | inactive
O=C(N/N=C\c1ccc([N+](=O)[O-])o1)c1cncc(Br)c1 | inactive
